# ChEMBL document CHEMBL4888484, “Replenishing the malaria drug discovery pipeline: Screening and hit evaluation of the MMV Hit Generation Library 1 (HGL1) against asexual blood stage Plasmodium falciparum ,using a nano luciferase reporter read-out” (2022)
# Hit rate of the full screen: of about 4,800 compounds, about 410 (8.5%) showed an effect of 50% or more. Many of the other results were omitted from the sample, so strong results are more common in it than they were.
# System: Plasmodium falciparum
# Test: Confirmatory screen in NF54 pLDH assay, in single point, at 2uM, 72h
# Format: functional, Erythrocyte
# Settings: timepoint 72 hour
row,SMILES,% Inhibition [%]
1,COc1ccc(-c2cc3ncc(C(=O)c4cc(Cl)ccc4O)cn3n2)cc1,78
2,Cc1ccc(C(=O)N2C[C@@H]3C[C@H](NC(=O)c4cccnc4)[C@H]2C3)cc1F,-1
3,Cc1ccc(CN2C(=O)NC3(CCCCC3C)C2=O)c(OCC2CCOC2)c1 (centres undefined),6
4,CC(Oc1ccc2c(c1)C(c1ccccc1)N(Cc1ccccc1F)CC2)C(=O)NC1CC1 (centres undefined),50
5,COc1cc(=O)c(C(=O)N2CCCCCC2)nn1-c1ccc(F)c(F)c1,10
6,COc1ccc(C(=O)N2c3ncnn3C(c3ccccc3)CC2c2ccc(C)cc2)cc1OC (centres undefined),98
7,Cc1cc(C)nc(-n2nc(-c3ccc(Cl)cc3)c3c2NC(=O)C[C@@H]3c2ccc3c(c2)OCO3)n1,2
8,COc1ccc(CCc2nc(NC(=O)c3[nH]nc4c3CCC4)n[nH]2)cc1,-15
9,Cc1ccc(NC(=O)CC(=O)O)c(C)c1,-5
10,O=C1c2cc3ccccc3n2C[C@](C(=O)NC2CCCCCCC2)(c2ccccc2)N1Cc1cccc(Cl)c1,-5
11,COc1ccc(CN2CC[C@@H]3C(=O)NCCCCCCN(Cc4ccncc4)[C@@H]3C2)cc1Cn1ccnc1,37
12,CC(C)NC(=O)N1C[C@H]2CCCC(=O)N(Cc3cccc(F)c3)[C@H]2C1,8
13,O=C(Nc1ccc(N2CCn3c(nc4cc(Cl)ccc43)C2)cc1)NC1CCCCC1,-13
14,Cc1ccccc1C(=O)N(Cc1cccc(F)c1)c1ccc(CC(=O)NCCN2CCCCC2)cc1,39
15,Cc1ccc(C)c(NC(=O)N2CC(n3cnnc3-c3ccccc3)C2)c1,0
16,Oc1ccccc1CCN[C@H]1CCc2ccc(F)cc21,95
17,c1ccc2oc(-c3ccnc4nncn34)cc2c1,3
18,C[C@H](NC(=O)CC1(C)CCCCC1)c1cnn(C)c1,-5
19,O=C(Nc1ccc(N2CCCCCC2)cc1C(=O)O)c1ccc(Cl)cc1,9
20,Cc1cc(C)c(NC(=O)OCc2cccc3cccnc23)c(C)c1,80
21,c1ccc(-c2nc(C[n+]3ccc4c(c3)CCCC4)cs2)cc1,56
22,Cc1cnc(CC[C@H]2CCCN2C(=O)CCCc2ccccc2)n1C,10
23,CCOc1ccc(C2c3[nH]c4ccccc4c3C[C@H]3C(=O)N(C4CCN(Cc5ccccc5)CC4)CC(=O)N23)cc1OC (some centres undefined),79

row,SMILES,% Inhibition [%]
1,O=C(CC1CCOCC1)N1CCN(C(=O)c2ccco2)CC1,-18
2,CC1CC(C(=O)Nc2[nH]c(=O)ncc2F)CC(C)(C)C1 (centres undefined),84
3,COc1ccc(-c2c(C(F)(F)F)n[nH]c2-c2ccc(OCc3ccccc3F)cc2O)cc1,91
4,CCOC(=O)c1cnn(C)c1S(=O)(=O)N1CCCCC1,2
5,CC(NS(C)(=O)=O)C(=O)N1CCC(F)(c2cc(F)cc(F)c2)C1 (centres undefined),12
6,Cc1ccc(C(=O)NCCn2cnc3ccccc3c2=O)cn1,-7
7,CC[N+](C)(CC)CCOc1cc(C)c2ccccc2n1,40
8,O=C(c1coc(-c2ccccc2)n1)N1CCc2cc(Br)ccc21,1
9,CN1CCN(c2nc(O)c3c(n2)NC(=O)C[C@H]3c2c(F)cccc2Cl)CC1,-6
10,O=C(Cc1c(Cl)cccc1Cl)N1CC[C@]2(CCOC2)C1,-19
11,Cc1ccc(OCC(=O)Nc2ccc(N3CCn4c(nc5ccccc54)C3)cc2Cl)cc1,-20
12,Cc1nscc1C(=O)Nc1cccc(OCCN2CCCC2)c1,-15
13,COc1cc(CC2CN(C(=O)c3cscn3)C2)cc(OC)c1,3
14,CCOC(=O)C(C)NC(=O)C(C)NC(=O)c1ccc(F)c(C#N)c1 (centres undefined),7
15,O=S(=O)(Cc1cc(Cl)cc(Cl)c1)NCCCCn1ccnc1,-11
16,Cc1ccc(NC(=O)CN2N=C(C(=O)Nc3ccccc3)CCC2=O)cc1,-10
17,CCOC(=O)C1CCC(CN(Cc2ccc(OC)cc2)S(=O)(=O)c2cc(C(=O)Nc3ccc(OCC)cc3)ccc2F)CC1 (centres undefined),6
18,CCOC(=O)c1oc(NC(=O)OC(C)(C)C)nc1C(F)(F)F,5
19,Cc1cc(C(=O)NCCCS(N)(=O)=O)c(Cl)cc1F,-7
20,COCCN(Cc1c(-c2ccccc2)noc1N1CCN(C)CC1)C(=O)c1ccc(C)cc1,12
21,CCOC(=O)[C@@H](NC(=O)Nc1ccccc1C(F)(F)F)C(F)(F)F,11
22,COCCN(CC1CN(Cc2ccccc2OC)CC1c1ccccc1OC)C(=O)COC (centres undefined),0
23,CC(=O)Nc1ncc(Br)cc1C,3

row,SMILES,% Inhibition [%]
1,COCc1cc2nn(CC(=O)Nc3ccc(F)c(F)c3)c(=O)n2c(-c2ccccc2)n1,-15
2,C[C@H](Nc1nc(N2CCCCC2)nc2ccccc12)c1ccccc1,-6
3,Cc1ccc(C(=O)N[C@@H](C)CCc2ccccc2)cc1S(=O)(=O)N1CCN(C)CC1,-22
4,COc1ccc(C)cc1NC(=O)N1CC(c2nc(C(C)C)nn2C)C1,1
5,Cc1nn(C)c(Cl)c1CNC[C@@H](c1ccsc1)N(C)C,9
6,Cc1nn(-c2nc3ccccc3[nH]2)c2c1[C@@H](c1cccnc1)CC(=O)N2,79
7,CN(Cc1ccc(F)cc1Cl)[C@H]1CCc2nnc(C3CCOCC3)n2CC1,-4
8,CCN1c2cc(C(=O)NCc3ccccc3)ccc2C(=O)N2CCCC[C@H]21,7
9,Cc1cccnc1NC(=O)OC(C)(C)C,10
10,O=C(c1cccc(COc2ccc(Br)cc2)c1)N1CCN(Cc2ccccc2)CC1,-14
11,COc1ccccc1CC(=O)NC[C@H](C)O,14
12,O=C(Nc1c(S(=O)(=O)c2ccccc2)c2nc3ccccc3nc2n1CCc1ccccc1)c1ccc(Cl)cc1,96
13,COC1CCCCC1NC(=O)c1ccc(-c2noc(C(F)(F)F)n2)cc1 (centres undefined),8
14,COc1ccccc1N(Cc1ccccc1)C1=NC(=[N+](Cc2ccccc2)c2ccccc2OC)c2ccccc21,67
15,CC1CN(C)C(C)c2c1oc1ccc(N)cc21 (centres undefined),-17
16,O=C(Nc1cccc2cccnc12)c1ccccn1,87
17,O=C(COc1ccc(Cl)cc1)N[C@H](CO)CC1CCCC1,4
18,Cc1ccc(S(=O)(=O)Nc2c(S(=O)(=O)c3ccc(C)cc3)c3nc4ccccc4nc3n2CCC(C)C)cc1,100
19,Cc1cc2nc(C)c(=O)n(Cc3ccc(C(=O)NCc4ccco4)cc3)c2cc1C,8
20,COc1cc(NC(=O)Cn2c(=O)n(C)c(=O)c3c2c(-c2ccccc2)cn3C)cc(OC)c1OC,-8
21,CC(=O)NCC(=O)N(Cc1ccco1)C1(C(=O)NC2CCCCC2)CCCCC1,8
22,COc1ccc(C2C(C(=O)O)c3ccccc3C(=O)N2C2CCCCC2)cc1 (centres undefined),-13
23,CCCc1cc(-c2nc(-c3ccc(-n4nc(C)cc4N)cc3)no2)n(C)n1,88
